Source: PubChem (National Center for Advancing Translational Sciences (NCATS))
Imprint erasure: induces erasure of genomic imprints in mouse ES cells. mouse ES Peg3-LacZ reporter, beta-gal luminescence, 40 h. Potency, µM (highest dose often 60.7 µM), for inactives: top-dose activity change, positive = activation, actives largely listed as activators. 110,000 tested, 0.02% active. AID 1948
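Imprint erasure is scored as LacZ activity from the silenced maternal Peg3 allele in feeder-free female ES cells cultured 40 h with LIF. Luminescence is normalized to in-plate negative controls and fitted to the Hill equation.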
Tau fil binding: binders of human tau filaments. P10636. recombinant tau filaments, thioflavin S fluorescence, 15 h; filaments grown with octadecylsulfate alongside compound. Potency, µM (doses to about 57.1 µM), for the others: at the highest dose activity change, negative = inhibition. 71,000 tested, 2% active;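 note: % is set by controls: 0 for no effect and ±100 for the full control effect; actives lower thioflavin S fluorescence by blocking filaments or displacing dye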
Target sequence (P10636 whole entry, looked up): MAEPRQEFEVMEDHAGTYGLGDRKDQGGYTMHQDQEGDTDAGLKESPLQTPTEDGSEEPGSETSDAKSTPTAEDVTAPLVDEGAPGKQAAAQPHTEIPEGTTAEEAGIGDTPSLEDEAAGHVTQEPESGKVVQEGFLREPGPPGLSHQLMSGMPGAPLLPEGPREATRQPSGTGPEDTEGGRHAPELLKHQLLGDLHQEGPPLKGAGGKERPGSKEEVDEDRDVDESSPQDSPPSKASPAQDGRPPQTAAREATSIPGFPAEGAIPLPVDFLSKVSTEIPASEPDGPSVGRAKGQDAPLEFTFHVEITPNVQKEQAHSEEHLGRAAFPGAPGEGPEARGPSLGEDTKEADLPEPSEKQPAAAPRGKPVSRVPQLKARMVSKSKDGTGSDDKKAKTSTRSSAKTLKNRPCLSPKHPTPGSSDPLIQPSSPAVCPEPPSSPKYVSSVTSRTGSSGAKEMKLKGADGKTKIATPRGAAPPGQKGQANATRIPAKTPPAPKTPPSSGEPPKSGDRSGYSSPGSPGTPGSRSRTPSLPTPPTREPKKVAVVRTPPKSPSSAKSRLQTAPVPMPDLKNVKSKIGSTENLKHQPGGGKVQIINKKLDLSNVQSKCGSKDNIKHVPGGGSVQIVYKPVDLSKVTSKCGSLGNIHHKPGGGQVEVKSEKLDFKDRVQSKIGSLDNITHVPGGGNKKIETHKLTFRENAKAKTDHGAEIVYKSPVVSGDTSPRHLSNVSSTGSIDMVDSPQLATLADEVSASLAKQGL
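Quantitative HTS: thioflavine S signal from ODS-induced tau filaments, excited at 450 nm, emission 510 nm. Conditions: 1 uM tau, 30 uM ODS, 15 h at 37 C, pH 7.4.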
FLuc inh: inhibitors of firefly luciferase; 72,000 tested, 2.2% active; P08659; purified firefly luciferase, luminescence, 8 min; Potency, µM (highest dose often 57.1 µM), for inactives: at the top dose activity change, negative = inhibition, actives largely listed as inhibitors; note: % is set by controls: 0 for no effect and ±100 for the full control effect; nearly all actives have a fitted effect of over 40% in size
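Titration-based qHTS; buffer 50 mM imidazole pH 7.2, 50 mM KCl, 7 mM MgCl2, 10 uM ATP, 0.01% Tween 20, 0.05% BSA; luciferase/luciferin detector mix added after compound; 8 min, ambient; luminescence.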
p53ts 39C kill: cytotoxicity in p53ts cells at nonpermissive temperature; H1299-p53A138V viability at 39C, ATP luminescence, 24 h; Potency, µM (doses to about 46.1 µM), without a hit: top-dose activity change, negative = cell killing, actives largely listed as cytotoxic; 130,000 tested, 1.5% active; AID 902; note: % is set by controls: 0 for no effect and ±100 for the full control effect; nearly all actives have a fitted effect of over 55% in size
p53ts 32C tox: p53ts cell cytotoxicity, permissive temperature; 130,000 tested, 0.93% active; Potency, µM (series often up to 46.1 µM), without a hit: at the highest dose activity change, negative = cytotoxicity, most hits filed as cytotoxic; H1299-p53A138V at 32C, ATP luminescence viability, 24 h;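 note: 0% = DMSO and -100% = full killing by reference compound; nearly all actives have a fitted effect of over 55% in size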
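Viability by ATPlite luminescence after 24 h compound treatment (up to 46 uM) at the permissive 32C. Cells are H1299 carrying p53 A138V. Scale runs from DMSO basal to 100 uM tamoxifen as full kill; AC50 from Hill fits.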
Numbers without * were called inactive; i = inactive; ? = inconclusive; . = not tested or not shown; [ ] = dose if it differs, or a comment. Shown are actives, neighbours in structure and some others; about 3.4% of the full set was active somewhere. Calls come from the whole dose curve; as a rule, active = well fitted curve in the direction sought with a large enough effect; inconclusive = small, poorly fitted or top-dose-only effect, or another doubt; inactive = no such curve, though single readings can be large; an effect the other way counts as inactive or inconclusive. Potency is the fitted concentration of half-maximal effect.

SMILES	Imprint erasure	Tau fil binding	FLuc inh	p53ts 39C kill	p53ts 32C tox
CC(=O)Nc1ccc2c(c1)ncn2C	.	.	.	8%	-3%
O=C(COC(=O)c1ccccc1NC(=O)c1ccco1)Nc1ccc2c(c1)OCO2	-47%	78%	-8%	-13%	5%
COc1ccccc1N1CCN(C(=O)C2CCN(S(=O)(=O)c3cccs3)CC2)CC1	15%[10.9 µM]	.	.	-7%	2%
Cc1ccc(Nc2nc3nonc3[nH]c2=O)cc1C	-53%	-16%	?	10µM*	13µM*
C=CC[C@@H](C(=O)O)c1ccccc1	-5%[10.9 µM]	2%[11.4 µM]	0%[11.4 µM]	11%[9.22 µM]	7%[9.22 µM]
O=C(c1ccccc1)c1ccc2nc(Nc3cc(Cl)ccc3O)c3nncn3c2c1	?	.	.	-27%	0%
COc1cccc2c(=O)n(CC(=O)N3CCCc4ccccc43)ccc12	-12%	13µM*	-1%	3%	12%
Cc1cc(C(=O)COC(=O)C2COc3ccccc3O2)c(C)n1CC1CCCO1 (configuration not stated)	-9%	-6%	16µM*	-6%	-6%
Cc1cc(-c2nnc(-c3cc4ccccc4oc3=O)o2)c(C)n1-c1ccccc1	-17%	3.2µM*	-3%	-21%	9%
O=C(Nc1ccc(Cl)cc1)c1cc2nc(-c3ccco3)cc(C(F)(F)F)n2n1	.	-14%	1%	1%	11%
Cn1cc(C(=O)N/N=C/c2cccs2)c2ccccc21	.	.	.	-7%	-15%
Nc1ccccc1-c1nc2ccccc2[nH]1	-73%	-1%	?	-29%	-24%
COc1ccc2nc3c(cc2c1)Cc1ccccc1-3	-96%	?	.	0.79µM*	0.79µM*
Cc1ccc(C)c(NC(=O)c2ccc(=O)n(Cc3ccc(F)cc3)c2)c1	7%[10.9 µM]	.	.	-27%	4%
CC(=O)OC(C)C	5%	5%	.	15%	-9%[1.84 µM]
OC[C@H]1O[C@@H](n2cnc3cncnc32)[C@H](O)[C@@H]1O	-12%	.	.	10µM*	?
c1ccc2oc(SCc3nc4ccccc4s3)nc2c1	-23%	-20%	16µM*	-17%	-25%
Cc1cccc(NC(=O)CSc2nccn2-c2cccc(Cl)c2)c1C	-3%[10.9 µM]	.	.	-6%	-3%
Cc1nc(-c2ccccc2)cc(N2CCCC2)n1	-9%	8%[11.4 µM]	1%	2%	0%
CO[C@H]1C=CO[C@]2(C)Oc3c(C)c(O)c4c(O)c(c5c(c4c3C2=O)NC2(CCN(CC(C)C)CC2)N=5)=NC(=O)C(C)=CC=C[C@@H](C)[C@@H](O)[C@@H](C)[C@@H](O)[C@@H](C)[C@@H](OC(C)=O)[C@@H]1C	-5%[16.8 µM]	1.6µM*	-2%[25.5 µM]	1%[20.6 µM]	-1%[20.6 µM]
Cc1ccc(Sc2ccc(N3CCCC(C(=O)Nc4ccc(Br)cc4)C3)nn2)cc1 (configuration not stated)	-11%[10.9 µM]	.	.	9%	17%
CNCC[C@H](Oc1ccccc1C)c1ccccc1	.	-10%	-1%	13µM*	-18%
C[C@H]1[C@H](O)[C@@H](C)C=CC=CC=CC=CC=CC=CC=C[C@H](O[C@@H]2O[C@@H](C)[C@H](O)[C@@H](N)[C@@H]2O)C[C@@H]2O[C@](O)(C[C@@H](O)C[C@@H](O)[C@@H](O)CC[C@@H](O)C[C@@H](O)CC(=O)O[C@H]1C)C[C@H](O)[C@H]2C(=O)O	-7%[10.9 µM]	-1%[11.4 µM]	-1%[11.4 µM]	13%[9.22 µM]	-5%[9.22 µM]
CCCn1c(C)cc(C(=O)COC(=O)c2ccc(Cl)c(S(=O)(=O)N3CCCC3)c2)c1C	-13%	43%	13µM*	?	?
CCc1ccc(C(=O)COC(=O)CNC(=O)c2ccco2)cc1	-6%	-10%[11.4 µM]	-6%	-3%	-8%
SMILES	Imprint erasure	Tau fil binding	FLuc inh	p53ts 39C kill	p53ts 32C tox
c1cn2cc(-c3ccc4c(c3)OCO4)nc2s1	-80%	-32%	7.9µM*	13µM*	16µM*
CCCCc1c(C)nn(-c2nnc3c4ccccc4n(CC)c3n2)c1C	-22%	2µM*	-6%	-10%	-27%
COc1cccc([C@@H]2Oc3ccc(OC)cc3/C(=N/O[C@@H](C)CN3CCCc4nc(C)c(C)cc43)[C@@H]2O)c1	.	.	0%[11.4 µM]	2%[9.22 µM]	-7%[9.22 µM]
Cn1ccc2cc(NC(=O)Nc3cccnc3)ccc21	-24%	22%	16µM*	16µM*	?
CCN(CCCNC(=O)C1CCN(S(=O)(=O)c2cccc3nonc23)CC1)Cc1ccccc1	-19%	20µM*	2%	3%	4%
Cc1ccc2nc3c(c(Nc4ccc(C)c(C)c4)c2c1)CCC3	-10%[10.9 µM]	.	.	10µM*	?
Cc1ccc(Nc2c(-c3c[nH]c4ccccc34)nc3cc(C)ccn23)cc1	3%[10.9 µM]	.	.	?	-19%
Cc1cc(=O)[nH]c(S/C=C/c2ccccc2)n1	-85%	0%	16µM*	5µM*	6.3µM*
Cc1ccc(CNC(=O)c2cccc(Nc3nc4ccccc4n4nnnc34)c2)cc1	-4%[10.9 µM]	.	.	6.3µM*	?
O=S(=O)(c1ccc2c(c1)OCCO2)N1CCN(c2nc3ccccc3s2)CC1	-6%	13%	0%	-11%	-8%
COc1ccc(C)cc1NC(=O)C(Cc1ccccc1)NS(=O)(=O)c1cccs1 (configuration not stated)	-4%[10.9 µM]	.	.	-14%	-2%
COc1ccccc1-c1ccc(Nc2cccc(C(F)(F)F)c2)nn1	.	.	.	7%	13%
CCOC(=O)c1ccc(NC(=O)N2CCc3ccccc32)cc1	-87%	52%	4µM*	?	?
Cc1ccc(C)c(NS(=O)(=O)c2c(C)ccc3nsnc23)c1	-6%	13µM*	1%	8%	6%
CCOc1ccc(NC(=O)Cn2c(=O)n(Cc3ccc(C(=O)NCc4ccc5c(c4)OCO5)cc3)c(=O)c3ccccc32)cc1	-18%[10.9 µM]	.	.	6%	2%
O=C(OCC(=O)N1CCc2ccccc21)c1cccnc1	.	-16%	-6%	5%	-6%
COc1ccc(C(=O)CC2(O)C(=O)N(Cc3ccccc3)c3ccc(Br)cc32)cc1 (configuration not stated)	-12%[10.9 µM]	.	.	13µM*	15%
Cc1cc(N2CCC(C)CC2)n2ncc(-c3ccccc3)c2n1	-20%	-17%	16µM*	?	?
CCOC(=O)C1=C(N2CCCCC2)c2cc3c(n2C1=O)CCCC3	-23%	16µM*	-7%	-29%	-16%
CCc1ccc(S(=O)(=O)c2nnn3c2nc(NCCC(C)C)c2cc(Cl)ccc23)cc1	-14%[10.9 µM]	.	.	?	8%
COc1ccccc1-c1cc(C(=O)Nc2cccnc2)no1	-42%	-6%	13µM*	?	?
Cc1cc(C)c(S(=O)(=O)Nc2ccc(-c3ccc(N4CCCCC4)nn3)cc2)c(C)c1	-16%[10.9 µM]	.	.	7.9µM*	?
CCC(=O)Nc1ccc(C(=O)Nc2ccc3c(c2)OCO3)cc1	-17%	8%	-6%	-12%	-3%
O=C1C(Cl)=C(NCCN2CCOCC2)C(=O)c2ncccc21	-82%	.	.	5µM*	3.2µM*
